# Screening data as filed in PubChem.
# In the library only some 8% were active in any assay of this set; here they are far more common.
# PostGolgi yeast: growth inhibition of a yeast mutant, post-Golgi transport screen; post-Golgi transport phenotypic cell assay; inhibition, % at 10 µM; AID 739; 98,000 compounds, 0.9% hits;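 further: yeast cells grown in 1536-well plates; yeast grown about 18 h at 30C before absorbance read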
# Cav3 T inh: inhibitors of human Cav3.2 T-type calcium channel; O95180; Cav3.2-expressing cells, Fluo-4 calcium fluorescence FDSS; stronger effect = lower value; B-score at 10 µM; 100,000 compounds, 4% hits;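 active means single-dose well whose peak fluorescence ratio is a statistical outlier from its plate by either plate-standardised score or position-corrected B-score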
# PostGolgi ctrl: inhibits growth of the yeast control strain | inhibition, % at 10 µM | 98,000 compounds, 5% hits | efflux-deficient yeast background strain, growth absorbance A615, 16 h | AID 738
# Pyk2 oligo antag: antagonists of human Pyk2 oligomerization; 99,000 compounds, 0.83% hits; Q293 cells, Pyk2 FERM NanoBiT luminescence; stronger effect = lower value; z-score (the deposit names both 25 µM and 10 µM); AID 1347419;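 active means Z-score of -3 or lower, scaled per plate to the spread of control and sample wells; inactive means z-score above -3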;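 further: negative z-score means lost luminescence so less FERM oligomerization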
# Target sequence (Q14289 whole entry, looked up): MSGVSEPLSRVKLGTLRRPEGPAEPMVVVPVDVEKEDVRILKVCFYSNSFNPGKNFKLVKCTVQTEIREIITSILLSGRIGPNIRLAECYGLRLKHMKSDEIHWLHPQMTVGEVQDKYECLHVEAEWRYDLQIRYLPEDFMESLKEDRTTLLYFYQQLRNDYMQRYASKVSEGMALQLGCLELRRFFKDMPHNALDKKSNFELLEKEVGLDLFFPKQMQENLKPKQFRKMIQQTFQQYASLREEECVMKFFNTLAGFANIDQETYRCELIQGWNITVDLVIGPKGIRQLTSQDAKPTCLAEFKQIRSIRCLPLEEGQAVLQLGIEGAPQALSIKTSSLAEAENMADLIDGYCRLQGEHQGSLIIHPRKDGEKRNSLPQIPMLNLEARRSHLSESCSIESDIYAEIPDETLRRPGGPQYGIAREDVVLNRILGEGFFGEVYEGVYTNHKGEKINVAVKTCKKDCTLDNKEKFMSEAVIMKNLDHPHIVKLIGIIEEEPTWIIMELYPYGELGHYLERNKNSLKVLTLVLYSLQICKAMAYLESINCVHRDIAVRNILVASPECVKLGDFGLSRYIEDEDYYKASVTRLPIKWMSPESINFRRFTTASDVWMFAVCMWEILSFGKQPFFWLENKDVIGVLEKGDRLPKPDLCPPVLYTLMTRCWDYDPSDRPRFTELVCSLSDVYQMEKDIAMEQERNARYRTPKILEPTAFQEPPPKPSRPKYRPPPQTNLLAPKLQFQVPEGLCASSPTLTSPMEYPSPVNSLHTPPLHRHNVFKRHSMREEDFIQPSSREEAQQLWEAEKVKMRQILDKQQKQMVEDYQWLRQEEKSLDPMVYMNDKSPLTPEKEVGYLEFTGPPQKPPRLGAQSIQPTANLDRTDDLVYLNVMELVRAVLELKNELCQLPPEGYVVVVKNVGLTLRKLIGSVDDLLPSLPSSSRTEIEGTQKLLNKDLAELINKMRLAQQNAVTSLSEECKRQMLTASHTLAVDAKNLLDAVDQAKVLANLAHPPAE
# A number is an active result; 0 = inactive; - = no result shown. Unless noted, no stated cut-off is given here; in the data, active means inhibition above about 30%; inactive means the rest.
SMILES,PostGolgi yeast,Cav3 T inh,PostGolgi ctrl,Pyk2 oligo antag
N#Cc1ccccc1NC(=O)COC(=O)CSc1nc2ccccc2o1,0,-,0,0
O=C1C2C3C=CC(C3)C2C(=O)N1c1ncn[nH]1 (configuration not stated),0,0,35,0
Cc1nnc2ccc(N3CCN(C(=O)c4ccccc4)CC3)nn12,0,0,0,-
COc1ccccc1CNC(=O)c1oc2ccc(S(=O)(=O)N3CCCC3)cc2c1C,0,-,31.0,0
COc1nc(-c2ccncc2)nc2ccccc12,0,0,0,0
Cc1c(C(=O)NCc2cccnc2)oc2ccc(S(=O)(=O)N3CCCCCC3)cc12,0,0,41.6,0
O=C(CNS(=O)(=O)c1ccccc1)N1CCN(c2ccccc2)CC1,0,0,34,0
Cc1nc2ccc(S(=O)(=O)NCC(=O)N3CCN(c4ccccc4)CC3)cc2s1,0,0,0,0
CCc1ccc2c(CN3CCc4ccccc43)cc(=O)oc2c1,0,0,0,0
CC(C)[C@H](NC(=O)NC1CCCc2ccccc21)C(=O)O (some centres not stated),0,0,33.1,0
O=C(COC(=O)C1CC1)NCc1ccccc1Cl,0,0,0,0
CN1CCN(C(=O)C2CC(c3c(F)cccc3Cl)=NO2)CC1 (configuration not stated),0,0,0,0
COCCCNC(=O)C(C#N)c1nc2ccccc2nc1N1CCN(Cc2ccccc2)CC1 (configuration not stated),0,-8.99,0,0
CCOc1ccc(N(C(=O)/C=C/C(=O)Nc2cc(C)on2)C(C(=O)NC2CCCC2)c2ccccc2C)cc1 (configuration not stated),0,-5.4,0,0
CCC(CC)C(=O)Nc1cccc(/C(C)=N\NC(=O)c2ccc(C)s2)c1,0,-5.81,0,0
O=C1c2cccc3c(Nc4ccccc4Cl)c([N+](=O)[O-])cc(c23)C(=O)N1CCO,44.6,0,0,0
CN(CCCC(=O)Nc1ccncc1)S(=O)(=O)c1ccc(Cl)cc1,0,-,0,0
CN(c1ccccc1)S(=O)(=O)c1ccc(C(=O)Nc2nnc(-c3ccc(F)cc3)o2)cc1,0,-7.5,0,-
Cc1nn(Cc2ccccc2)c(Cl)c1C(=O)OCc1nnc(-c2ccccc2)o1,0,-5,0,0
N/C(Cc1ccc(Cl)cc1)=N\OC(=O)c1cccc2ccccc12,82,0,104,0
Cc1cc2sc(C(=O)O)c(C)c2s1,-,0,-,0
O=C(CS(=O)(=O)Cc1ccccc1)Nc1ncccn1,0,0,0,0
CC(C)NC(=O)CN(CCc1ccccc1)S(C)(=O)=O,0,0,0,0
c1ccc(-c2nc(NCc3cccnc3)c3ccccc3n2)cc1,0,0,0,-3.7
CCOC(=O)C(NC(=O)Cc1ccccc1)(Nc1cc(C)on1)C(F)(F)F (configuration not stated),-,0,-,0
SMILES,PostGolgi yeast,Cav3 T inh,PostGolgi ctrl,Pyk2 oligo antag
Cc1ccc(Cl)cc1N1CCN(C(=O)CSc2nnc3n2C(C)(C)Cc2ccccc2-3)CC1,-,-5.5,-,0
COc1ccc(N2C(=O)C3CCCN3C2c2ccccc2F)cc1 (configuration not stated),0,0,0,-
CC(C)n1c2ccccc2c2nc3ccccc3nc21,0,0,46,0
O=c1cc(O)c2c(=O)n(-c3ccccc3)c3ccccc3c2o1,0,0,0,0
CCCCOc1ccc(-c2ncc(C(=O)O)c(C)n2)cc1,44,0,0,0
O=C(CSC(=S)N1CCOCC1)Nc1nc(-c2ccccc2)c(-c2ccccc2)o1,0,0,35.0,0
CCOC(=O)c1c(C)[nH]c(C(=O)OCC(=O)NC2CCS(=O)(=O)C2)c1C (configuration not stated),0,0,0,0
Cc1ccc(S(=O)(=O)N[C@@H](Cc2ccccc2)C(=O)CCl)cc1,-,0,-,-
O=C1NC[C@@H](Cc2cccc3ccccc23)N(CCc2cc(C(F)(F)F)cc(C(F)(F)F)c2)C1=O,-,0,-,-
CCOC(=O)C1CCCN(CC(=O)Nc2c(C(=O)OC)[nH]c3ccc(C)cc23)C1 (configuration not stated),0,0,0,0
O=C(NCc1ccco1)c1cccc(NC(=O)c2ccccc2)c1,0,0,0,0
O=C(NCc1ccccc1C(F)(F)F)C1CC(c2ccccc2[N+](=O)[O-])=NO1 (configuration not stated),0,0,0,-
Cc1ccc(C(=O)NCCSc2ccccc2)cc1S(=O)(=O)Nc1ccccc1,0,-5.8,0,0
CCCC1=C(C(=O)OCC)C(c2ccc(NC(C)=O)cc2)NC(=O)N1 (configuration not stated),0,0,0,0
Cc1cccc(N(C(=O)CCC(=O)Nc2cccnc2)C(C(=O)NC2CCCC2)c2ccncc2)c1 (configuration not stated),-,0,-,0
O=C(Nc1sc2c(c1C(=O)O)CCC2)c1ccco1,0,0,0,0
CN(C)C(=O)N1CCC(C(=O)NCc2ccc(F)cc2)CC1,0,0,0,-
O=C(N/N=C/c1ccc2c(c1)OCO2)C1COc2ccccc2O1 (configuration not stated),0,0,0,0
c1ccc(N2CCN(c3ncnc4scc(-c5cccs5)c34)CC2)cc1,0,0,46.7,0
CCOC(=O)C1CCCN(CC(=O)Nc2c(C(=O)OC)[nH]c3ccc(Cl)cc23)C1 (configuration not stated),0,0,39,0
CCC(c1nnnn1CCOC)N1CCN(Cc2ccccc2)CC1 (configuration not stated),0,0,31,0
Cc1ccc(NC(=O)C2CCN(S(=O)(=O)c3cccc4cccnc34)CC2)nc1,0,0,32.1,-
N#Cc1c(/N=C/C=C/c2ccccc2)sc2c1CCCC2,0,0,0,0
O=c1cc(C(F)(F)C(F)F)oc2ccccc12,0,0,0,0
CCOC(=O)c1cnn2c(C(F)(F)F)cc(-c3cn(C)nc3C)nc12,0,0,0,0
SMILES,PostGolgi yeast,Cav3 T inh,PostGolgi ctrl,Pyk2 oligo antag
CN(C)c1nc(N)nc(Cn2ccnc2)n1,0,0,0,0
CCCCc1ccc(Nc2ncnc3nc[nH]c23)cc1,0,-,60.1,-
C=CCOC(=O)/C(=C\c1ccc(OC)cc1)NC(=O)c1ccco1,0,-,0,0
CC1(C)CC(=O)C2=C(C1)NC(=O)CC2c1ccc(N(CCC#N)CCC#N)cc1 (configuration not stated),0,0,0,0
O=C(CN(c1ccc(Cl)c(Cl)c1)S(=O)(=O)c1ccccc1)N1CCc2ccccc2C1,0,-5.4,0,0
CN(C)c1ccc(-c2nnn(Cc3ccccc3Br)n2)cc1,0,0,31,0
COc1ccc(-c2nc3n(n2)C(=O)CC(c2ccco2)S3)cc1 (configuration not stated),0,0,41,0
c1coc(-c2nn3c(Cn4nnc5ccccc54)nnc3s2)c1,0,0,0,0
c1ccc(CN2CCN(c3nc4ccccc4n4cnnc34)CC2)cc1,0,0,34,-
CCOC(=O)N1CCC(N(CCOC)C(=O)Nc2ccc(Cl)c(Cl)c2)CC1,0,0,64,0
CCSc1ncc(/C=N/Nc2ccc(Cl)cc2)n1C,32,0,0,0
CCCCN(CCCC)C(=O)/C=C/c1cccc([N+](=O)[O-])c1,0,-6,0,0
COc1cccc(NC(=O)c2ccccc2-c2nc(-c3ccc(F)cc3)no2)c1,0,0,55.7,0
